Measured values as given in ChEMBL document CHEMBL4513216, “Probing the Open Global Health Chemical Diversity Library for Multistage-Active Starting Points for Next-Generation Antimalarials” (ACS Infect Dis, 2020).
Hit rate of the full screen: of about 69,000 compounds, about 8,600 (12%) showed an effect of 50% or more. The entries come from a sample that favours strong results as a whole.

tested on: Plasmodium berghei; test: Screen against P. berghei liver stage (PbLuc), transformed with Luciferase, at 10uM; type: functional, HepG2; conditions: tested at 10 uM

SMILES | INHIBITION [%]
O=C(Cn1cc(C(=O)O)cn1)Nc1c(Cl)cccc1Cl | 22.6
CCNC(=O)CCCC(=O)N1CCc2cc(Cl)cc(Cl)c2C1 | -4.52
Cc1cccc(CN2CC[C@@H]3O[C@@H](C(=O)N4CCN(C)CC4)C[C@@H]32)n1 | -5.25
Cc1cnc(NC(C)Cc2cnccn2)nc1N(C)C (stereo not drawn) | 0.705
CC(C(=O)NCc1cccs1)N1CCN(Cc2nccn2C)CC1 (stereo not drawn) | 46.4
O=C(CCc1cc2n(n1)CCCN(CCc1ccccc1)C2)NC1CC1 | 24.1
O=C(CCc1ccccn1)NC1CCN(c2cccc(Cl)c2)C1 (stereo not drawn) | 46.4
c1cncc(CNC2CCc3ncnn3C2)c1 (stereo not drawn) | 33.3
CS(=O)(=O)N1CCCC(c2cccc(-c3ccccc3F)n2)C1 (stereo not drawn) | 12.675
Cc1cc(=O)n2nc(CNc3cc(Cl)ccc3C)nc2[nH]1 | 39.2
CCC(NCCn1cc(C)cn1)C(=O)Nc1cc(C)on1 (stereo not drawn) | 35.4
Cc1cnc(CN2CCC(N(C)Cc3noc(C4CC4)n3)C2)o1 (stereo not drawn) | 33.3
O=C(COC1CCCC1)N1C[C@@H]2CN(Cc3ccoc3)CCO[C@@H]2C1 | 29.8
CC(=O)N1N=C(c2ccccc2)OC1C(=O)N(C)Cc1ccccc1 (stereo not drawn) | 24.3
CC(OCC1CC1)C(=O)N1CCCN(Cc2nccn2C)CC1 (stereo not drawn) | 9.32
CNc1snc(C)c1C(=O)N1CCCC(n2ccnc2C)C1 (stereo not drawn) | 37.9
CN(Cc1ccc2c(c1)OCO2)Cc1nc2c(cnn2C)c(=O)[nH]1 | 13.9
CN(C)S(=O)(=O)N1C[C@@H]2CN(Cc3ccoc3)CCO[C@@H]2C1 | 23.6
Cc1c[nH]c(C2CCCN2C(=O)CCc2c(C)n[nH]c2C)n1 (stereo not drawn) | -0.13
CN(Cc1ccco1)C(=O)c1cccc(N2CCCC2=O)c1 | -27.9
O=C(c1ccco1)N1CCC2(CCCN(c3ncccn3)C2)C1 (stereo not drawn) | 77.4
CC(C)NC1CCc2c(ccc(=O)n2CC2CC2)C1 (stereo not drawn) | 47.4
OCCNC1CCc2cc3c(cc21)OCCO3 (stereo not drawn) | 55.1
Cc1nc(CN2CCO[C@H]3[C@@H](OCc4ccccn4)CC[C@@H]32)cs1 | 40.4
c1ccc(C(Cn2cnnc2)N2CCOCC2)nc1 (stereo not drawn) | 70.4
CC[C@@H](CO)Nc1nccc(-c2c[nH]c3cc(C(=O)OC)ccc23)n1 | 69.3
CC1CCN(C(=O)C2CCCN(C(=O)Nc3ccccn3)C2)CC1 (stereo not drawn) | 89.6
O=C(O)c1ncccc1N1CCCCC1 | 6.83
